What follows are molecules tested on Vero E6 infected with SARS-CoV-2 (assay: inhibition of SARS-CoV-2 cytopathic effect; higher = more antiviral protection, active = above 15). Details: 833.33 nM; 48 h.

Structure (SMILES) | inhibition of SARS-CoV-2 cytopathic effect
COP(=O)(OC)OC(c1ccc(Cl)cc1)P(=O)(OC)OC (stereo not drawn) [mifobate] | -2.04% (inactive)
O=C(Nc1cccc2c(=O)cc(-c3nnn[nH]3)oc12)c1ccc(OCCCCc2ccccc2)cc1 [pranlukast] | -3.27% (inactive)
C#Cc1cncc([C@@H]2CCCN2C)c1 [altinicline] | -2.32% (inactive)
FC(F)(F)Oc1ccc2nc(-c3ccc(OCCOCCOc4ccc(-c5nc6ccc(OC(F)(F)F)cc6[nH]5)nc4)cn3)[nH]c2c1 | 3.47% (inactive)
Nc1ncnc2c1ncn2[C@@H]1O[C@H](COP(=O)(O)O)[C@@H](O)[C@H]1O [adenosine-phosphate] | -3.83% (inactive)
CC(C)Oc1cccc(CC(=O)N2CCC[C@](CC[N+]34CCC(c5ccccc5)(CC3)CC4)(c3ccc(Cl)c(Cl)c3)C2)c1 | 4.46% (inactive)
Cc1ccc2c(c1)[C@]13CCCC[C@@H]1[C@H](C2)N(C)CC3 [dimemorfan] | 1.02% (inactive)
OC[C@H]1O[C@@H](c2ccc(F)c(Cc3cc4ccccc4s3)c2)[C@H](O)[C@@H](O)[C@@H]1O [ipragliflozin-L-proline] | 0.42% (inactive)
N#CCC(=O)c1ccccc1 | 2.33% (inactive)
CC[C@@H](C(N)=O)N1CCCC1=O [levetiracetam] | 0.56% (inactive)
CCC[C@@H]1C[C@@H](C(=O)N[C@@H]([C@H]2O[C@H](SC)[C@H](O)[C@@H](O)[C@H]2O)[C@@H](C)O)N(C)C1 [lincomycin] | -1.24% (inactive)
O=C(OCCOCCO)c1ccccc1Nc1cccc(C(F)(F)F)c1 [etofenamate] | -0.46% (inactive)
CC1(C)[C@@H]2C[C@@H](O)[C@@](C)(O)[C@H]1C2 [2,3-cis/exo-pinanediol] | -0.64% (inactive)

Same assay, conditions: 10000 nM; 48 h

Structure (SMILES) | inhibition of SARS-CoV-2 cytopathic effect
CC(C)(C)c1cc(C(C)(C)C)c(NC(=O)c2c[nH]c3ccccc3c2=O)cc1O [ivacaftor] | -4.71% (inactive)
Cc1ccc(NC(=O)CCCCCC(=O)Nc2ccccc2N)cc1 | 3.57% (inactive)
CC(C)(N)Cc1ccccc1 [phentermine] | 1.23% (inactive)
CNC1CC(N)C(O)C(OC2OC(CO)C(O)C3OC4(OC(C(N)CO)C(O)C(O)C4O)OC23)C1O (stereo not drawn) [Hygromycin B] | 1.46% (inactive)
O=C(O)c1cc(O)c2c(c1)C(=O)c1cccc(O)c1C2=O [rhein] | -2.1% (inactive)
C[C@]12CC[C@@H]3c4ccc(OS(=O)(=O)O)cc4CC[C@H]3[C@@H]1CCC2=O [estropipate] | -6.12% (inactive)
O=C1NS(=O)(=O)c2ccccc21 [saccharin] | -2.82% (inactive)
O=C(O)COc1nn(Cc2ccccc2)c2ccccc12 [bendazac] | -2.52% (inactive)
Nc1ncnc2c1c(-c1cnc3[nH]ccc3c1)nn2C1CCCC1 | -16.5% (inactive)
CC(C)(N)c1nc(-c2ccc(OC(F)(F)F)cc2)c[nH]1 | -2.65% (inactive)
CCCN(CCC)[C@H]1CCc2cccc(O)c2C1 [8-hydroxy-DPAT] | -3.59% (inactive)
Cc1nnsc1C(=O)Nc1ccc(-n2nc(C(F)(F)F)cc2C(F)(F)F)cc1 | -10.5% (inactive)
O=C(O)C(Cl)Cl [dichloroacetate] | 2.63% (inactive)
COC(=O)[C@H](CC(C)C)NC(=O)[C@@H](N)CC(C)C [leucylleucine-methyl-ester] | -0.55% (inactive)
COc1cccc2cc(-c3nc([C@H]4CC[C@H](C(=O)O)CC4)n4ncnc(N)c34)[nH]c12 | -2.61% (inactive)
O=C(O)c1ccccc1Nc1cccc(C(F)(F)F)c1 [flufenamic-acid] | 0.1% (inactive)
O=C(CCc1ccc(O)cc1)c1c(O)cc(O)cc1O [phloretin] | -1.02% (inactive)
N[C@@H](CS)C(=O)O [L-cysteine] | -5.76% (inactive)
CC(C)NCC(O)c1ccc2ccccc2c1 (stereo not drawn) [pronethalol] | -1.64% (inactive)
O=c1[nH]c2ccccc2n1C1CCN(CCCC(c2ccc(F)cc2)c2ccc(F)cc2)CC1 [pimozide] | -5.7% (inactive)

Structure (SMILES) | inhibition of SARS-CoV-2 cytopathic effect
CC(C)NCC(O)COc1cccc2ccccc12 (stereo not drawn) [propranolol] | -2.77% (inactive)
N#C/C(=C\c1cccn1S(=O)(=O)c1cccc([N+](=O)[O-])c1)S(=O)(=O)c1ccc(F)cc1 | -0.73% (inactive)
Cc1csc(S(=O)(=O)N(CC(C)C)c2cc3c(cc2OCc2ccc(C(=O)O)cc2)CCC3)n1 | 2.78% (inactive)
CC(C)[C@@H](C)/C=C/[C@@H](C)[C@H]1CC[C@H]2C3=CC=C4C[C@@H](O)CC[C@]4(C)[C@H]3CC[C@]12C [ergosterol] | 2.85% (inactive)
O=C(NCCO)c1cc(C(=O)NCCO)cc(C(=O)NCCO)c1 | 0.61% (inactive)
C[C@H]1NC(=O)NC1=O [5-methylhydantoin-(D)] | 0.71% (inactive)
COc1ccc(C(=O)c2c(C)n(CCN3CCOCC3)c3cc(I)ccc23)cc1 | 2.05% (inactive)
COP(=O)(OC)OC(c1ccc(Cl)cc1)P(=O)(OC)OC (stereo not drawn) [mifobate] | -5% (inactive)
O=C(Nc1cccc2c(=O)cc(-c3nnn[nH]3)oc12)c1ccc(OCCCCc2ccccc2)cc1 [pranlukast] | 1.15% (inactive)
C#Cc1cncc([C@@H]2CCCN2C)c1 [altinicline] | 0.92% (inactive)
FC(F)(F)Oc1ccc2nc(-c3ccc(OCCOCCOc4ccc(-c5nc6ccc(OC(F)(F)F)cc6[nH]5)nc4)cn3)[nH]c2c1 | -6.61% (inactive)
Nc1ncnc2c1ncn2[C@@H]1O[C@H](COP(=O)(O)O)[C@@H](O)[C@H]1O [adenosine-phosphate] | -12.6% (inactive)
CC(C)Oc1cccc(CC(=O)N2CCC[C@](CC[N+]34CCC(c5ccccc5)(CC3)CC4)(c3ccc(Cl)c(Cl)c3)C2)c1 | 1.59% (inactive)
Cc1ccc2c(c1)[C@]13CCCC[C@@H]1[C@H](C2)N(C)CC3 [dimemorfan] | 0.98% (inactive)
OC[C@H]1O[C@@H](c2ccc(F)c(Cc3cc4ccccc4s3)c2)[C@H](O)[C@@H](O)[C@@H]1O [ipragliflozin-L-proline] | 0.4% (inactive)
N#CCC(=O)c1ccccc1 | -0.41% (inactive)
CC[C@@H](C(N)=O)N1CCCC1=O [levetiracetam] | -0.05% (inactive)
CCC[C@@H]1C[C@@H](C(=O)N[C@@H]([C@H]2O[C@H](SC)[C@H](O)[C@@H](O)[C@H]2O)[C@@H](C)O)N(C)C1 [lincomycin] | -1.36% (inactive)
O=C(OCCOCCO)c1ccccc1Nc1cccc(C(F)(F)F)c1 [etofenamate] | -2.39% (inactive)
CC1(C)[C@@H]2C[C@@H](O)[C@@](C)(O)[C@H]1C2 [2,3-cis/exo-pinanediol] | 2.13% (inactive)

— the supplement of paper PMC13380429
